The campaign covered roughly 63,000 compounds. About 1,100 (1.7%) were called active. No stated cut-off is given here; in the data, active means cytotoxicity above about 50%; inactive means the rest. This excerpt belongs to a sample that is enriched for actives. Results with a measured potency or affinity are listed apart.

The assay can be described thus: HPDE-C7 pancreatic duct cell viability loss – fluorescence, HTS (AID 430).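 Further: cells exposed to compound for 48 hours before viability readout; 0% = vehicle and 100% = reference cytotoxic drug.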 The note with it: HPDE-C7 pancreatic duct cells viability, at 10 µM, hits give high values.
With `CC1CCCN(c2ncnc3c2cnn3-c2ccccc2)C1` (stereo unspecified), the cytotoxicity is -9.4% (inactive). Take `N#Cc1c(-c2ccco2)nc(SCc2ccc(F)cc2)[nH]c1=O`: the cytotoxicity was 54.3% (active).

Consider `CCN(C(=O)CSc1nc2nc(C)cc(C)n2n1)c1cccc(C)c1`, for which the cytotoxicity is -9% (inactive). For `O=C(CN1CCCC(O)C1)N1c2ccccc2Sc2ccc(C(F)(F)F)cc21` (stereo unspecified), the cytotoxicity was 24% (inactive). Under `CCN(CC)c1ccc2c(C)c(-c3ccc(N)cc3)c(=O)oc2c1` stands 11% (inactive); under `CCCCOc1ccccc1C1CC(=O)NC2=C1C(=O)CCC2` (stereo unspecified), 71.2% (active); under `Cc1cc(C)nc(-n2nc(C)cc2NC(=O)c2ccc(Br)o2)n1`, 25.7% (inactive). Regarding `COc1ccc(NC(=O)N2CCCC(c3nc(-c4ccc(C(C)C)cc4)no3)C2)cc1` (stereo unspecified), the cytotoxicity is 56.3% (active).

For `CC(=O)Nc1ccc(NS(=O)(=O)c2ccc(Cl)c(C(=O)O)c2)cc1`, the cytotoxicity was 0.9% (inactive). Under `O=C(NC1CCCCC1)c1sc(=S)n2c1[nH]c(=O)c1ccccc12` stands 82.6% (active). `Cc1ccc(-c2cc(-c3ccc(C)o3)nc(N)c2C#N)cc1`: the cytotoxicity is 20.9% (inactive). In the case of `O=C1CCCC2=C1C(c1cccs1)n1nc(SCc3ccccc3F)nc1N2` (stereo unspecified), the cytotoxicity is -11.2% (inactive).

As to `Nc1c(Nc2ccccc2)c2ccccc2oc1=O`, the cytotoxicity is -3.7% (inactive). As for `COc1ccc(-n2c(Cc3cccn3C)nnc2SCC(=O)Nc2cc(Cl)ccc2OC)cc1`, the cytotoxicity is -0.9% (inactive). In the case of `COc1ccc2c(c1)c(C(O)CN1CCN(Cc3ccc4c(c3)OCO4)CC1)c(C)n2C` (stereo unspecified), the cytotoxicity is 21.3% (inactive).

Take `Cc1cc(NCCCN)nc(-c2ccccc2O)n1`: the cytotoxicity is 16.4% (inactive). For the compound `Cc1ccsc1-c1nc(CSCC(=O)NCc2ccc3c(c2)OCO3)c(C)o1`, the cytotoxicity is 5.8% (inactive).

Take `COc1ccc(C2C(C#N)=C(SC)NC3=C2C(=O)CC(C)(C)C3)cc1` (stereo unspecified): the cytotoxicity was -11.2% (inactive). As to `COc1ccccc1C(=O)Nc1nc2ccc(S(C)(=O)=O)cc2s1`, the cytotoxicity was 2.7% (inactive). Turning to `CC(C)Cn1c(N)c(C(=O)NCC2CCCO2)c2nc3ccccc3nc21` (stereo unspecified), the cytotoxicity was 26.3% (inactive). Turning to `C=CCn1c(C)cc(C(=O)CSc2nnc(NCc3ccccc3)s2)c1C`, the cytotoxicity was 52.9% (active). Take `COc1cccc(C(=O)Nc2nnc(-c3cccs3)o2)c1`: the cytotoxicity was 22% (inactive). In the case of `COc1ccccc1-c1nnc(Nc2nc3c(OC)cccc3s2)o1`, the cytotoxicity is 54.9% (active). As for `Cc1cc(C)c(C#N)c(SCC(=O)CC(=O)OC(C)C)n1`, the cytotoxicity was 34.5% (inactive). With `CCOc1ccc(-c2nc(-c3ccccc3C)no2)cc1`, the cytotoxicity is 2.4% (inactive).

For `CCCOC(=O)c1[nH]c2c(c1C)C(=O)CC(c1ccc(OC)c(OC)c1)C2` (stereo unspecified), the cytotoxicity is -5.7% (inactive). For the compound `CCOc1ccc(-c2nnn(CC(=O)Nc3ccccc3OC)n2)cc1OCC`, the cytotoxicity is -3.5% (inactive). As to `Cc1cc(NCCCN2CCOCC2)n2ncc(-c3ccc(Cl)cc3)c2n1`, the cytotoxicity is 11.9% (inactive). Turning to `CCOc1cc(NC(=O)c2ccco2)c(OCC)cc1NC(=O)c1cc(OC)c(OC)c(OC)c1`, the cytotoxicity was 14.4% (inactive).

As for `CCOC(=O)c1ccc(NC(=O)N2CCN(S(C)(=O)=O)CC2)cc1`, the cytotoxicity was -1.4% (inactive). In the case of `Cc1cc(C)nc(NCCCc2ccccc2)n1`, the cytotoxicity is -5.9% (inactive). Consider `COC(=O)c1[nH]c2cc(OC)ccc2c1NC(=O)CN1CCOCC1`, for which the cytotoxicity was 9.3% (inactive). Consider `CCC1(COC(NC(=O)c2cccnc2)(C(F)(F)F)C(F)(F)F)COC1`, for which the cytotoxicity is -0.9% (inactive). For `Cc1ccc(Cc2c(C)nc3nc(SCC(=O)NCc4ccco4)nn3c2C)cc1`, the cytotoxicity was 61.8% (active). In the case of `CCn1c(SCC(=O)Nc2cccc(C)c2)nc2c(c1=O)SC(C)C2` (stereo unspecified), the cytotoxicity is 3.7% (inactive). Turning to `COc1ccc(S(=O)(=O)CCC(=O)Nc2c(C)n(C)n(-c3ccccc3)c2=O)cc1`, the cytotoxicity was -10.2% (inactive). Under `COCCNc1oc(-c2ccccc2Cl)nc1C#N` stands -6% (inactive); under `O=C(CSCc1ccco1)c1cccs1`, -7.2% (inactive). `COc1ccccc1C(=O)Nc1nnc(-c2ccc(Cl)cc2)o1`: the cytotoxicity was -10.4% (inactive). As to `Cc1ccc2nc3sc(C(=O)N4CCOCC4)c(N)c3cc2c1`, the cytotoxicity is 2.9% (inactive).

As for `COCc1cc(=O)[nH]c(Nc2nc(C)c3ccc(C)cc3n2)n1`, the cytotoxicity was 5.4% (inactive). In the case of `O=C(Nc1cccc(NC(=O)c2ccc(-c3cccc(Br)c3)o2)c1)c1ccco1`, the cytotoxicity was 63% (active). As for `O=C1CC(c2ccco2)CC(O)=C1C=NCCO` (stereo unspecified), the cytotoxicity is 5.2% (inactive). For `CCOC(=O)C1=C(N)n2c(s/c(=C\c3cccnc3)c2=O)=C(C(=O)OC)C1c1cccnc1` (stereo unspecified), the cytotoxicity is 10.6% (inactive). `Cc1onc(-c2ccccc2)c1C(=O)Nc1cc(C(F)(F)F)ccc1N1CCOCC1`: the cytotoxicity was 69.1% (active).

Regarding `CCOc1ccc(-c2[nH]ncc2Oc2ccccc2OC)c(O)c1`, the cytotoxicity is 65.8% (active). With `CCn1c(Cc2ccccc2)nnc1SCC(=O)Nc1cc(C)on1`, the cytotoxicity was 4.4% (inactive). On to `O=C(NCCSCc1ccco1)Nc1ccc(Cl)cc1`, for which the cytotoxicity was -8.4% (inactive). Regarding `COc1cc(NC(=O)C2CCCC2)c(OC)cc1Cl`, the cytotoxicity was -20.5% (inactive). Regarding `CCOC(=O)c1c(C)oc2c1c(C=NCC1CCCO1)c(O)c1ccccc12` (stereo unspecified), the cytotoxicity is -16.9% (inactive). With `C=C(C)COc1ccc(-c2n[nH]c(C)c2Oc2ccccc2OC)c(O)c1`, the cytotoxicity was 61.3% (active). For the compound `c1ccc2c(c1)[nH]c1c(N3CCCC3)ncnc12`, the cytotoxicity was 0% (inactive). Under `Cc1ccc(O)c(C(=O)c2cnc3c(c2)CN(CCC(C)C)C(=O)N3)c1` stands -5.5% (inactive); under `CCOC(=O)C1CCN(Cc2ccc(O)c3ncccc23)CC1`, 60.3% (active). For `c1ccc(-c2nc(N3CCCCCC3)nc(-n3ccnc3)n2)cc1`, the cytotoxicity was -19.9% (inactive). As to `CCCCCCNC(=O)c1c(O)c2ccccc2[nH]c1=O`, the cytotoxicity is 4.2% (inactive). With `O=c1nc(-c2ccccc2)cc(-c2ccccc2)[nH]1`, the cytotoxicity is -1.2% (inactive). Under `COc1ccccc1N1CCN(c2ccc(-c3ccccc3)nn2)CC1` stands 61.1% (active); under `COc1ccc(-c2cc(C(F)(F)F)n3ncc(C(=O)O)c3n2)cc1OC`, 2% (inactive); under `COc1ccc2c(c1)c(C(O)CN1CCC3(CC1)OCCO3)c(C)n2C` (stereo unspecified), 9% (inactive). Regarding `COc1ccc2nc(-c3ccccc3)[nH]c2c1`, the cytotoxicity was -3.7% (inactive). For the compound `CCOC(=O)CN(Cc1ccccc1)S(=O)(=O)c1ccc(NC(C)=O)cc1`, the cytotoxicity is -2.7% (inactive). With `CC(=O)Oc1c(S(=O)(=O)c2ccccc2)c(C)nn1C(C)(C)C`, the cytotoxicity was 13.3% (inactive).

As for `C=CCn1c(NC(=O)c2ccccc2Cl)c(C#N)c2nc3ccccc3nc21`, the cytotoxicity is 17.3% (inactive). As to `CC1CCN(S(=O)(=O)c2ccc(NC(=O)Cn3nnc(-c4ccccc4)n3)cc2)CC1`, the cytotoxicity is 3.7% (inactive). Under `O=C(COc1cccc2cccnc12)Nc1nccs1` stands 8.2% (inactive). For `O=C(CSc1nc2cc(Cl)ccc2s1)NC(=O)NCc1ccco1`, the cytotoxicity is -4.7% (inactive). Turning to `Cc1ccc(S(=O)(=O)Nc2ccc3nc(N)sc3c2)cc1`, the cytotoxicity is -16.3% (inactive). In the case of `COc1ccc(-n2nnnc2S(=O)(=O)CC(=O)N2CCCCC2)cc1`, the cytotoxicity is 76.4% (active). Consider `COc1ccc(CCNc2nc(-c3sc(N)nc3C)cs2)cc1OC`, for which the cytotoxicity is 16% (inactive). Regarding `Cc1c(S(=O)(=O)N2CCN(c3cccc(C(F)(F)F)c3)CC2)c(=O)n(C)c(=O)n1C`, the cytotoxicity is 5.2% (inactive).

Regarding `c1nc(NCCN2CCOCC2)c2sc3nc(N4CCOCC4)c4c(c3c2n1)CCC4`, the cytotoxicity is 16.6% (inactive). Regarding `CSc1nc(N2CCN(CCO)CC2)c2sc3nc(-c4ccco4)c4c(c3c2n1)CCC4`, the cytotoxicity was -8.6% (inactive). `O=C(CSc1nc2ccccc2s1)Nc1ncccn1`: the cytotoxicity was -3.2% (inactive). For `Cc1ccc2[nH]c(=O)c(CN(Cc3nnnn3Cc3ccccc3)C3CCCC3)cc2c1`, the cytotoxicity is -16.4% (inactive).

As to `COc1cc2c(C#N)c(N3CCCCC3)nc(N)c2c(N)n1`, the cytotoxicity was 44.8% (inactive). Regarding `COc1cc(S(=O)(=O)n2nnc3ccccc32)c(OC)cc1Cl`, the cytotoxicity was 60.8% (active). As to `COc1ccccc1-c1cc(C(=O)Nc2cc(C)on2)no1`, the cytotoxicity was -2.8% (inactive). To `CC(C)(C)C1CCC2(CC1)C(C#N)=C(SCC(=O)NC1CCCCC1)NC(=O)C2C#N` (stereo unspecified) belongs 58.7% (active).

`CN(CC(=O)NC1CCCc2ccccc21)S(=O)(=O)c1ccc2c(c1)c(=O)n(C)c(=O)n2C` (stereo unspecified): the cytotoxicity is -10.5% (inactive).

As to `COc1ccc(-n2nnnc2SCC(=O)c2ccc(O)c(O)c2)cc1`, the cytotoxicity is 17.9% (inactive). `O=C(CSc1nnc(-c2ccccc2Br)o1)N1CCN(C(=O)c2ccco2)CC1`: the cytotoxicity was -13.5% (inactive).

As to `O=S(=O)(c1ccc(Br)cc1)N1CCn2c(nc3ccccc32)C1`, the cytotoxicity is 1.5% (inactive). Under `Cc1cc(NC(=O)c2cc(-c3cccnc3)nc3c(C)c(C)ccc23)no1` stands 22.3% (inactive). As to `CCOc1ccc(NS(=O)(=O)c2ccc3[nH]c(=O)oc3c2)cc1`, the cytotoxicity is -0.3% (inactive). As to `COc1ccc(CCNC(=O)CSc2nnnn2-c2ccccc2OC)cc1OC`, the cytotoxicity was 8% (inactive). To `COc1cccc(OCc2nc3ccccc3[nH]2)c1` belongs -1.9% (inactive). As for `COc1ccc(-c2nc(CN3CCC(C(=O)NC(C)C)CC3)c(C)o2)cc1OC`, the cytotoxicity was -10.9% (inactive). Take `CS(=O)CCC(NS(=O)(=O)c1ccccc1)C(=O)O` (stereo unspecified): the cytotoxicity was -7.3% (inactive).

Consider `O=C(CNC1CCCCCC1)Nc1ccc(S(=O)(=O)NC2CC2)cc1`, for which the cytotoxicity was -6.7% (inactive). Take `CC1(C)CC(=O)C2=C(C1)N(c1cccc(O)c1)C1=C(C2)C(=O)CC(C)(C)C1`: the cytotoxicity was 59.8% (active). On to `CCOC(=O)c1csc(NC(=O)CSc2nnnn2-c2ccc(OCC)cc2)n1`, for which the cytotoxicity was -21.4% (inactive). Take `CCC(C)(C)n1nnnc1C(c1cc2cc(OC)c(OC)cc2[nH]c1=O)N1CCc2ccccc21` (stereo unspecified): the cytotoxicity is 11.4% (inactive).

Consider `Cc1[nH]nc2c1C(C1CC=CCC1)C(C#N)=C(N)O2` (stereo unspecified), for which the cytotoxicity is 0.7% (inactive). With `CCC(C)C(NC(=O)C1CCC(C)CC1)C(=O)NC(C(=O)OC)C(C)C` (stereo unspecified), the cytotoxicity is -5.2% (inactive). Consider `Cc1cccc(CN2CCN(C(=O)c3ccccc3F)CC2)c1`, for which the cytotoxicity is 5.3% (inactive).

The values above are taken from PubChem BioAssay AID430 (Sanford-Burnham Center for Chemical Genomics, 2006).
